From the supplement of paper PMC6607015
Counter-ions that a name gives are not always drawn.

What follows are compounds tested on HeLa MZ (assay: whole-cell filipin (free cholesterol) integrated intensity, Z-score; higher = more cholesterol staining). Details: compound concentration in added solution (µM; 5 µl added to 20 µl cells): 10; 18 h.
In short: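 Each value is a Z-score normalised in AcuityXpress from per-cell integrated LBPA or filipin intensity, taken over the whole cell or within LBPA endosomes. Duplicate 384-well imaging plates held 5 µl of 10 µM compound solution, onto which 3,500 HeLa MZ or A431 cells in 20 µl were seeded per well. After 18 h the cells were fixed in 4% PFA, stained with 6C4 anti-LBPA antibody, filipin, propidium iodide and CellTracker green, imaged four times per well at 20× and segmented in MetaXpress.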

Row | Structure (SMILES) | whole-cell filipin (z-score)
1 | CC(=O)Oc1cc(C(F)(F)F)ccc1C(=O)O [Triflusal] | 0.0625
2 | O=C(CCCN1CCC(O)(c2ccc(Br)cc2)CC1)c1ccc(F)cc1 [Bromperidol] | 1.12
3 | CCOc1ccccc1OCC1CNCCO1 (configuration not stated) [Viloxazine hydrochloride] | -0.0106
4 | N=C(N)NC(=N)NCCc1ccccc1 [Phenformin hydrochloride] | 1.16
5 | N=C(N)NC(=O)Cc1c(Cl)cccc1Cl [Guanfacine hydrochloride] | 0.368
6 | N[C@@H](Cc1cc(I)c(Oc2ccc(O)c(I)c2)c(I)c1)C(=O)O [Liothyronine] | -0.281
7 | Cc1onc(-c2c(Cl)cccc2Cl)c1C(=O)N[C@@H]1C(=O)N2[C@@H]1SC(C)(C)[C@@H]2C(=O)O [Dicloxacillin sodium salt hydrate] | -0.567
8 | CCCC(=O)Nc1ncnc2c1ncn2[C@@H]1O[C@@H]2COP(=O)(O)O[C@H]2[C@H]1OC(=O)CCC [Bucladesine sodium salt] | 0.0614
9 | c1ccc2c(CC3=NCCN3)cccc2c1 [Naphazoline hydrochloride] | 0.085
10 | NC(=O)c1cc[n+](CC2=C(C(=O)[O-])N3C(=O)[C@@H](NC(=O)[C@@H](c4ccccc4)S(=O)(=O)O)[C@H]3SC2)cc1 [Cefsulodin sodium salt] | -0.0382
11 | CCN[C@H]1C[C@H](C)S(=O)(=O)c2sc(S(N)(=O)=O)cc21 [Dorzolamide hydrochloride] | 0.22
12 | CN(C)CCOc1ccc(/C(=C(/CCCl)c2ccccc2)c2ccccc2)cc1 [Toremifene] | 1.93
